TROY NFkB inh: inhibitors of TROY-driven NF-kB signaling, primary screen, Q293 LMP1-TROYcd cells, NF-kB luciferase, uHTS | Q293 LMP1-TROYcd NF-kB luciferase reporter, 4 h | inhibition, % at 10 µM | 360,000 tested, 0.98% active;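 active = compounds whose plate-normalised and pattern-corrected inhibition of the luciferase reporter signal at the single screening dose is 50% or more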
CF NFkB block: inhibitors of PAF-induced NF-kB signaling, primary screen, cell-based, GFP fluorescence, uHTS | inhibition, % at 5 µM | 360,000 tested, 0.86% active | KKLEB NF-kB-GFP reporter, GFP fluorescence overnight | AID 588850, 2011;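 active = at least 50% inhibition at 5 µM, scaled per plate between neutral and stimulator controls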;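 note: PAF is a Pseudomonas aeruginosa culture filtrate used as stimulus; plate controls were PAF-stimulated DMSO wells for no effect and unstimulated DMSO wells for full effect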
Peg3 prom inh: Peg3 promoter-driven luciferase inhibitors, primary screen, cell-based, HeLa, luciferase luminescence; HeLa PEG-Prom luciferase reporter, overnight; inhibition, % at 20 µM; 360,000 tested, 1.7% active; AID 588405, 2011;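 active = inhibition of at least 50% at 20 µM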
HIF-2a block: HIF-2a reporter inhibitors, primary screen, luminescence, 786-0 RCC cells. 786-0 RCC cells HIF-2a reporter, luciferase luminescence, overnight. inhibition, % at 18.8 µM. 360,000 tested, 0.72% active;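 active = inhibition of the luminescence signal of 40% or more relative to plate controls, in a single-dose primary screen at 18.75 µM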
TWEAK Fn14 block: inhibitors of TWEAK-Fn14 signaling, primary screen, luciferase reporter cells, uHTS | TWEAK-stimulated Fn14 reporter cells, luciferase luminescence, 8 h | inhibition, % at 10 µM | 360,000 tested, 2% active; in the data active = inhibition above about 50%
KKLEB cytotox: cytotoxicity in KKLEB CF airway cells, primary screen, cytotoxicity control for CF NF-kB inhibitor project, cell-based, uHTS, fluorescence assay plates; KKLEB CF airway cells viability, ATPlite luminescence, overnight; stronger effect = lower value; cells stimulated with P. aeruginosa culture filtrate; 360,000 tested, 0.36% active; AID 602141, 2011; activity change (cytotoxicity), % at 5 µM;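 active = corrected activity change at or below -50% at 5 µM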
Active calls of the source: *; x = not tested or not shown. This is a sample that favours compounds with a hit; in the whole collection about 4% have one here.

SMILES | TROY NFkB inh | CF NFkB block | Peg3 prom inh | HIF-2a block | TWEAK Fn14 block | KKLEB cytotox
Cc1ccc(C2Nc3ccccc3NC3=C2C(=O)OC(C)C3)cc1 (configuration not stated) | 64* | -35 | 14 | 13 | 30 | 6
CN(C(=O)c1ccc(NC(=O)Cc2cccc([N+](=O)[O-])c2)cc1)C1CCCC1 | -4 | -66 | 6 | 6 | -22 | -8
CCN(Cc1ccccc1)S(=O)(=O)c1ccc(C(=O)N2CCN(c3nc4ccccc4s3)CC2)cc1 | 46 | -20 | -3 | -28 | 93* | -9
N#C/C(=N\Nc1cccc([N+](=O)[O-])c1)C(=O)c1ccc(Br)cc1 | 33 | 51* | 21 | -76 | 52* | -55*
Cc1cc(N2CCN(c3nc(-c4ccccc4)cs3)CC2)c2ccccc2n1 | -28 | 4 | 5 | -4 | 66* | 4
CCOC(=O)C1CC(=NO)c2ccc(OC)c(OC)c2C1 (configuration not stated) | -1 | -25 | 2 | -9 | -3 | -10
CC1(C)Cc2c(cnn2-c2ccc(F)cc2)C(NC(=O)CCN2CCCCO2)C1 (configuration not stated) | -9 | 22 | -16 | -29 | 16 | 0
Cc1ccc2c(=O)n3c(nc2c1)C(Cc1ccc(O)cc1)NC(=O)c1cc2ccccc2cc1-3 (configuration not stated) | 37 | -7 | 62* | 1 | 8 | -11
COC(=O)C1=C(C)N(Cc2ccccc2)C(=S)N[C@H]1c1cccc(C(F)(F)F)c1 | 20 | 22 | -29 | -100 | -7 | -23
O=C(N/N=C/c1ccccc1Br)c1cccc(S(=O)(=O)N2CCOCC2)c1 | -38 | -10 | -2 | -45 | -10 | 9
COc1cc2c(c(OC)c1OC)C(=O)CO2 | 26 | 6 | 9 | 12 | -20 | -18
CCCc1cnc(NCCNCC(O)COc2ccc(Cl)c(Cl)c2)nc1 (configuration not stated) | -33 | 4 | 107* | 5 | -11 | -4
CN(C)C(=O)c1ccc(-c2nnc(OCc3nc4ccccc4n3C)c3ccccc23)cc1 | 4 | 9 | 4 | 3 | 3 | 4
O=C(COC(=O)c1nc(Cl)c(Cl)c(Cl)c1Cl)c1ccc[nH]1 | 67* | 6 | 51* | -15 | 49 | -8
CCCCn1nnc(NC(=O)c2ccc(-c3ccccc3[N+](=O)[O-])o2)n1 | -3 | 4 | -85 | -151 | -2 | -10
Cc1cccc(CN2CCN([C@H]3CS(=O)(=O)N[C@@H]3COCc3ccccc3)CC2)c1 | 10 | 1 | -30 | -12 | -10 | -6
CCc1ccccc1NC(=O)COc1ccc2c(=O)c(Oc3cc(C)ccc3C)coc2c1 | 56* | 1 | -220 | 8 | 5 | 5
CCCCCCCn1c2c(c(=N)c3c1CCC3)CCCC2 | 48 | 47 | 31 | 16 | 61* | -23
CC1(C)Cc2c(sc3nc(SCC(=O)O)nc(N)c23)CO1 | -12 | 18 | 0 | 15 | 3 | -3
Cc1ccc(N2CC(C(=O)NCc3cccnc3)CC2=O)cc1 (configuration not stated) | 5 | -20 | 7 | 4 | 2 | 10
c1cc(CNc2ccc3c(c2)OCCO3)ccn1 | 62* | -12 | -7 | 28 | 81* | 3
Cc1cc(C(=O)COC(=O)c2n[nH]c3ccccc23)c(C)n1CC1CCCO1 (configuration not stated) | 60* | 2 | -73 | -6 | 82* | -24
Cc1[nH]c2ccccc2c1C(=O)C(C)OC(=O)c1ccccc1NCCO (configuration not stated) | 31 | -2 | -75 | -31 | 53* | -1
N=C(N)c1ccc(N=Nc2c(O)ccc3c2[nH]c2ccccc23)cc1 | -2 | 0 | 98* | -11 | -3 | 6
CC(NS(=O)(=O)c1cccc(C(=O)N(C)Cc2ccc(N3CCOCC3)cc2)c1)c1ccccc1 (configuration not stated) | 2 | -5 | 24 | 4 | -21 | 2
SMILES | TROY NFkB inh | CF NFkB block | Peg3 prom inh | HIF-2a block | TWEAK Fn14 block | KKLEB cytotox
O=c1c2c(nc3n1CCCCC3)sc1c(O)c(Br)ccc12 | 36 | -2 | -64 | -180 | 68* | 0
O=P(OCC1CCCO1)(OCC1CCCO1)OCC1CCCO1 (configuration not stated) | 13 | 7 | 11 | 7 | 8 | 3
Cc1cc(NC(=O)CSc2nnc(-c3ccccc3F)n2N)no1 | 4 | -7 | -3 | 12 | 16 | -4
CCOC(=O)C1(COCc2ccccc2)CCCCC1=O (configuration not stated) | -20 | 11 | 17 | 1 | -6 | -15
COc1ccccc1-n1c(SCC(=O)N2CCCCC2)nc(O)c(Cc2ccccc2)c1=O | -7 | -21 | 97* | 2 | 7 | 10
Nc1c(NC(=O)CC[n+]2ccccc2)cccc1[N+](=O)[O-] | 46 | 9 | 8 | 10 | 52* | 1
O=C(Nc1ccc(Cl)c(Cl)c1)Nc1ccc(Br)cc1F | 32 | 71* | -24 | -195 | 47 | -64*
c1ccc(Oc2ncnc3oc(-c4ccccc4)cc23)cc1 | 3 | -4 | -33 | -31 | 96* | -3
CC(=O)Nc1nc2cc3c(cc2s1)OCCO3 | -46 | 28 | -202 | -145 | 31 | -7
CC1=NCC(C)c2c1[nH]c1ccccc21 (configuration not stated) | 75* | -14 | 12 | 4 | -12 | 1
COc1ccc(CCNc2ncnc3c2oc2ccccc23)cc1OC | 57* | 8 | 21 | -46 | 91* | 0
Cc1[nH]n(-c2ccc(Cl)cc2)c(=O)c1C=NC12CN3CN(CN(C3)C1)C2 | -7 | -1 | 5 | 14 | -12 | 6
CCCCCc1cc(=O)oc2c(C(CCN(CC)CC)c3cc(OC)c(OC)c(OC)c3)c(OC)cc(OC)c12 (configuration not stated) | 5 | 12 | 105* | -7 | -14 | -11
Cc1ccccc1N(CC(=O)NCc1ccco1)C(=O)CCC(=O)Nc1nccs1 | -9 | -16 | -14 | -4 | 81* | 0
Cc1c(C(=O)Nc2ccncc2)sc2nc(-c3ccccc3)cn12 | 28 | -18 | -45 | -103 | 68* | 7
CC(C)NCC(O)COC1CCC(C(C)(C)C)CC1 (configuration not stated) | 12 | 13 | -6 | 14 | -9 | -11
